# Rows were chosen to be rich in hits. Some 3.6% of all compounds tested hit in one or more screens of this group.
# Anthrax LF prot: anthrax lethal factor protease inhibition | inhibition, % at 10 µM | P15917 | multiplex microsphere protease cleavage assay, LF | 360,000 compounds, 0.12% hits
# BoNT A protease: inhibitors of Botulinum neurotoxin A light chain protease; inhibition, % at 10 µM; 360,000 compounds, 0.17% hits; multiplex microsphere protease substrate cleavage, flow cytometry; AID 588499
# MazF activator: increases E. coli MazEF RNase cleavage of RNA; P0AE70; FAM/BHQ RNA-DNA oligo cleavage fluorescence, 5 h; activation, % at 20 µM; 350,000 compounds, 0.32% hits; AID 504720; in the data active means activation above about 50%
# Target sequence (P0AE70 whole entry, looked up): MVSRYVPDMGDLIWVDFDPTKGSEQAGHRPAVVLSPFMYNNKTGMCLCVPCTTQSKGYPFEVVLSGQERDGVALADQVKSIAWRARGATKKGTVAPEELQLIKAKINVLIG
# Bead autofluor: compound fluorescence in toxin protease inhibitor counterscreen. fluorescence intensity (concentration not given with the values). compound autofluorescence counterscreen, microsphere flow cytometry; hits give high values. 360,000 compounds, 3.1% hits; in the data active means fluorescence intensity above about 16000; inconclusive means no clear call, values can overlap the other calls
# BoNT F protease: inhibitors of Botulinum neurotoxin F light chain protease. Multiplex microsphere protease cleavage assay, flow cytometry. inhibition, % at 10 µM. 360,000 compounds, 0.22% hits; in the data active means inhibition above about 35%, passing the limit was not always enough; inconclusive means no clear call, values can overlap the other calls
# Numbers stand for hits; - = inactive; ? = inconclusive; . = no result given. Unless noted, no stated cut-off is given here; in the data, active means inhibition above about 30%; inconclusive means no clear call, values can overlap the other calls; inactive means below that.
SMILES,Anthrax LF prot,BoNT A protease,MazF activator,Bead autofluor,BoNT F protease
CCOc1ccc2c(c1)C(=NNC(=O)c1ccccn1)c1cc(OCC)ccc1-2,-,-,-,-,-
COc1ccc(NC(=O)CN(c2ccc(C)cc2)S(=O)(=O)c2c(C)nn(C)c2C)cc1OC,-,-,-,22939,-
CCCCOc1ccc(-c2nc(=S)[nH][nH]2)cc1,-,?,-,16673,-
O=S(=O)(c1ccc(-c2cn3ccccc3n2)cc1)N1CCOCC1,-,-,-,22528,-
COc1ccc(C(c2nnnn2Cc2ccccc2)N2CCN(c3ccccc3)CC2)cc1 (configuration not stated),-,-,-,-,-
CC(=O)/C(=C\N(C)C)Sc1ccc(C)cc1,?,-,-,-,38
Cc1cc2nc(SCC(=O)Nc3nonc3C)c3c(c2cc1C)CCCC3,-,?,-,22694,-
Cn1cc([C@@H]2C[C@H]3CN(Cc4cccc(Cl)c4)C(=O)[C@]34CCCN24)c2ccccc21,-,-,-,17603,-
CCOC(=O)c1cc2c(C)n(-c3ccc(N(C)C)cc3)c(C)c2cc(C(=O)OCC)c1=O,-,?,-,18745,-
CCC(=O)Nc1cc(C(=O)OCC(=O)c2ccc(Cl)cc2Cl)ccc1C,-,-,-,-,-
O=C(Nc1ccccc1Br)c1cccc2ccccc12,-,-,-,-,-
O=C(NCCCN1CCCC1)c1ccc(CS(=O)(=O)c2ccc(Br)cc2)o1,-,-,-,-,-
Cc1cc(C=C2C(=O)c3ccccc3C2=O)c(C)n1-c1ccc(C(=O)O)cc1,-,-,-,-,-
Cc1ccccc1-c1nc(CN2CCCC(C(=O)NCCCN3CCOCC3)C2)c(C)o1 (configuration not stated),-,-,-,24221,-
Cn1nc(-c2ccc(C(=O)NC3CCCCC3)cc2)c2ccccc2c1=O,-,-,-,-,-
CCOc1ccccc1OCc1nn2c(COc3ccccc3)nnc2s1,-,-,-,16185,-
CSc1ccccc1OCc1cc(C(=O)NCCc2ccco2)no1,-,-,-,-,-
CCc1ccc2nc(SCC(=O)N3CC(=O)Nc4ccccc43)c(C#N)cc2c1,-,-,83,-,-
FC(F)(F)c1ccc(Cl)c(N/N=C/c2ccc(N3CCOCC3)s2)c1,-,-,-,-,-
O=C(Oc1ccc(N(Cc2cccs2)C2=NS(=O)(=O)c3ccccc32)cc1)c1ccccc1,-,?,-,23485,-
Cc1ccc(S(=O)(=O)c2cc3c(=O)n4ccccc4nc3n(Cc3ccco3)c2=N)cc1,-,?,-,20456,-
O=C1/C(=N\S(=O)(=O)c2cccs2)C([n+]2cccc(Cc3ccccc3)c2)=C([O-])c2ccccc21,.,.,271.0,.,.
O=C(Nc1ccc(S(=O)(=O)Nc2ncccn2)cc1)c1ccc(Br)s1,-,-,-,16878,-
O=C(NCCCCCCNC(=O)c1ccc(Br)s1)c1ccc(Br)s1,-,-,-,23002,-
CCCNC(=O)Cc1ncn[nH]1,-,-,-,20413,-
SMILES,Anthrax LF prot,BoNT A protease,MazF activator,Bead autofluor,BoNT F protease
COc1ccc(-c2nc(C#N)c(N3CCCCC3)o2)cc1,-,-,-,-,-
O=C(Nc1ccc(F)cc1F)c1ccc(-n2cccn2)nc1,-,-,-,-,-
CC(C)CCSc1nc(N2CCOCC2)c2c(c1C#N)CC(C)(C)OC2,-,-,-,19440,-
CCOc1ccc(N(CC(=O)Nc2ccc(C)c(C)c2)S(C)(=O)=O)cc1,-,-,-,-,-
Cc1ccc(OCCn2cc(/C=C(\C#N)C(=O)NCC3CCCO3)c3ccccc32)cc1C (configuration not stated),-,-,114.2,-,-
COc1cc(CN2CCN(c3cccc(C)c3C)CC2)cc(Br)c1O,-,?,-,23780,-
COc1ccc(C(=O)NCC(=O)N/N=C/c2cccc(OC(=O)c3ccco3)c2)cc1OC,-,-,-,-,-
N#C/C(C(=O)Oc1ccccc1)=C1\C=Cc2ccccc2N1,-,-,50,-,-
COc1cnc(-c2cccc(C(F)(F)F)c2)c(NC(=O)c2cc3ccccc3s2)n1,-,-,.,-,-
CCN(CC)C(=O)C(C)OC(=O)COc1ccc(Cl)cc1C (configuration not stated),-,-,-,22121,-
Cn1nccc1/C=C(/C#N)S(=O)(=O)c1ccccc1,-,-,-,?,-
O=C(Nc1ccccc1F)Nc1cccnc1Cl,-,-,-,-,-
